Here are results for 55 molecules from paper PMC4336329 (PLoS ONE, 2015).

Screen size: about 310,000 compounds; about 14,000 (4.5%) showed an effect of 50% or more. Effects have a minus sign here. The list comes from a sample in which strong results are over-represented; it also holds similar structures and randomly drawn compounds.
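Note: peak tail current of the secondary pulse compared with the same well before compound.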

human ether-à-go-go-related gene (hERG) potassium channel, sequence (Q12809 whole entry, looked up): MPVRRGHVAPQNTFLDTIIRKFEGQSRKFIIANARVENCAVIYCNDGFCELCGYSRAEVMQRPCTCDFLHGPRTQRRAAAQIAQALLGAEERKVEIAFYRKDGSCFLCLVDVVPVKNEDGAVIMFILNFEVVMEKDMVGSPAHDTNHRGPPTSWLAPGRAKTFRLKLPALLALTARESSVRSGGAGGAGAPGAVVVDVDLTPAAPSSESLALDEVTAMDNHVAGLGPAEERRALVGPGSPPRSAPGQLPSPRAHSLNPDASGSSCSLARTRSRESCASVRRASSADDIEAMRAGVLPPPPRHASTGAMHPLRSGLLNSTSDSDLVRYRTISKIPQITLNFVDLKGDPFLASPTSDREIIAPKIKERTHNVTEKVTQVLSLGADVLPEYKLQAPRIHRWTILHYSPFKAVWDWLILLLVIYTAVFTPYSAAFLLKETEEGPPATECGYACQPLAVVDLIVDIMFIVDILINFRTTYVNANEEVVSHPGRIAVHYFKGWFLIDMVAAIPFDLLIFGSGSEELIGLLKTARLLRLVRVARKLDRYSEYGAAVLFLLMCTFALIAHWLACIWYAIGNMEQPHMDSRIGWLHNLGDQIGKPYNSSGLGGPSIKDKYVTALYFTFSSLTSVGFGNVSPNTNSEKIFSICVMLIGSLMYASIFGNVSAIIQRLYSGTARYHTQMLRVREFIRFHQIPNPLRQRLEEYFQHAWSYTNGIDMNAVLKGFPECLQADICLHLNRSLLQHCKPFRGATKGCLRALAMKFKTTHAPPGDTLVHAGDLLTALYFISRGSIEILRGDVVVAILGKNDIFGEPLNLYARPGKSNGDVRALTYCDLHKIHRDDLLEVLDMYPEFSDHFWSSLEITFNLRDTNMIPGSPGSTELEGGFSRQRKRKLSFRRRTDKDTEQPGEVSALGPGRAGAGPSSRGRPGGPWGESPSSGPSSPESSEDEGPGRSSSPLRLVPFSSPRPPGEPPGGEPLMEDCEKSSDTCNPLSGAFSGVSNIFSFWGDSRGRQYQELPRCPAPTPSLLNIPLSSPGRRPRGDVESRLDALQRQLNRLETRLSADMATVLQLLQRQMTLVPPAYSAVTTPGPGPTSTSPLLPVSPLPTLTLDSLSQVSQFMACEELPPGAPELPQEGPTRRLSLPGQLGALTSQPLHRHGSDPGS

This assay has as its target human ether-à-go-go-related gene (hERG) potassium channel (human, UniProt Q12809). As to the kind of experiment: primary screen, population patch clamp on CHO cells stably expressing hERG; higher = less effect of the substance.
With `O=C(O)CNC(=O)/C(=C/c1cccc([N+](=O)[O-])c1)NC(=O)c1ccco1`, the “hERG current change (%, negative = inhibition) at 10uM” value is -1.47%.
Consider `CCN1CCCC1CNC(=O)c1ccc(N2CCOCC2)c(NS(=O)(=O)c2ccc(OC)cc2)c1` (stereo not shown), for which the “hERG current change (%, negative = inhibition) at 10uM” value is given as -24.4%.
The same measure for `O=C(O)C(=O)O.c1ccc(COc2ccc(OCCN3CCCCC3)cc2)cc1`: -70.2%; for `Cc1c(CN(C)C(=O)/C=C/c2ccc([N+](=O)[O-])cc2)cnn1C`: -69.6%.
The same measure for `Cc1nc2cc(NCc3ccccc3O)ccc2n1Cc1ccccc1`: 13.8%.
To `O=C(CNC(=O)c1ccccc1)NCc1nc2ccccc2[nH]1` belongs 3.76%.
With `CC(C)(C)c1ccc(OCC(=O)Nc2cccc(S(=O)(=O)NC3=NCCCCC3)c2)cc1`, the “hERG current change (%, negative = inhibition) at 10uM” value was -18.9%.
Take `COc1ccc(C(=O)NCCCc2nc3ccccc3n2Cc2cc(C)ccc2C)cc1OC`: the “hERG current change (%, negative = inhibition) at 10uM” value is -39.7%.
To `O=[N+]([O-])c1cnn(-c2nc(-c3ccccc3)cc(C(F)(F)F)n2)c1` belongs 8.82%; to `COc1cc(/C=N/NC(=O)CSc2n[nH]c(=O)[nH]c2=O)cc(OC)c1O`, 28.8%; to `COc1ccc(C(=O)Nc2ncc(C)s2)cc1S(=O)(=O)N1CCCC1`, 17.5%.
As to `CCC(=O)Nc1cc2c3c(c1)CCC(=O)N3CCC2`, the “hERG current change (%, negative = inhibition) at 10uM” value is 1.44%.
To `COCCOC(=O)c1c(NC(=O)COC(=O)c2ccc(C)o2)sc(C(N)=O)c1C` belongs -10.9%; to `CCOC(=O)c1nc(C)n(-c2cc(Cl)ccc2Cl)n1`, 1.64%; to `O=C(Nc1ccccc1)OC1C2CCC1C(N1CCCCC1)CC2` (stereo not shown), -37.5%.
The same measure for `COc1ccc(/C=C/c2cc(-c3ccc(C)cc3)o[n+]2C)cc1.F[B-](F)(F)F`: -77.1%; for `COc1ccc(-c2cc(C(F)(F)F)nc(-n3cc(Cl)cn3)n2)cc1`: -18.5%; for `CCOc1ccc(NC(=O)N(CCC(C)C)C2CCN(C(C)=O)CC2)cc1`: -9.87%.
For `OC(COc1ccc2ccccc2c1)CN1CCN(c2ccc(F)cc2)CC1` (stereo not shown), the “hERG current change (%, negative = inhibition) at 10uM” value is on record as -28%.
To `CC(=O)NC1(C(F)(F)F)N=C2SCCN2C1=O` (stereo not shown) belongs 7.4%; to `CCc1ccccc1NC(=O)CCC(=O)N1CCSc2ccccc21`, -14.7%; to `CCOC(=O)C1(CCc2ccccc2)CCN(Cc2ccc(C(=O)OC)cc2)CC1`, -91.8%.
Turning to `CC(=O)c1ccc(NC(=O)C2C3CCC(C3)C2C(=O)O)cc1` (stereo not shown), the “hERG current change (%, negative = inhibition) at 10uM” value came to 17.8%.
The same measure for `CCN(CC)CCCNc1nc2cc(OC)c(OC)cc2c2nc(-c3ccccc3)nn12`: -7.77%.
For `O=C1CCC(C(=O)N2CCC(O)CC2)CN1CCc1ccc(Cl)cc1` (stereo not shown), the “hERG current change (%, negative = inhibition) at 10uM” value is 1.38%.
Take `O=C(Nc1ncccc1O)c1ccc2c(c1)OCO2`: the “hERG current change (%, negative = inhibition) at 10uM” value is 3.08%.
As for `CCN1CCCC(OC(=O)c2cc(-c3ccccc3Cl)nc3ccccc23)C1.Cl` (stereo not shown), the “hERG current change (%, negative = inhibition) at 10uM” value is -65.3%.
The same measure for `COc1ccc(CSc2cccc3cccnc23)cc1[N+](=O)[O-]`: 1.59%; for `C=CCc1ccccc1OCC(O)CN1CCN(Cc2ccc3c(c2)OCO3)CC1` (stereo not shown): -91%; for `O=C(c1ccc2c(c1)ncn2C1CCCCCC1)N1CCC2(CC1)OCCO2`: -2.37%.
Regarding `NC(=O)CSc1nc2c(sc3ccccc32)c(=O)n1CCCC(=O)NCC1CCCO1` (stereo not shown), the “hERG current change (%, negative = inhibition) at 10uM” value was found to be -16.8%.
The same measure for `C=CCc1cc(OC)ccc1OCCN1CC(C)OC(C)C1.O=C(O)C(=O)O` (stereo not shown): -9.85%; for `Cc1ccn2c(C(=O)CSc3ccc(Cl)cc3)c(C)nc2c1`: 7.28%; for `CC1CCN(c2ccccc2NC(=S)NC(=O)c2cccs2)CC1`: -50.2%.
The same measure for `CCOC(=O)c1cccc(N2C(N)=NC(N)=NC2(C)C)c1.Cl`: -1.9%; for `CCN(CC)c1ccc(C(=S)NCc2ccccc2)cc1`: 13%; for `Cc1ccc2c(c1)N(C(=O)CCC(=O)NCCCN1CCN(C)CC1)CC(C)O2` (stereo not shown): 9.95%.
To `C=CCn1c(SCC(=O)NC(=O)c2cccc([N+](=O)[O-])c2)nnc1-c1ccccc1F` belongs -15.5%; to `COc1ccc(Br)cc1CN1CCCC(C(=O)N2CCCCC2)C1.O=C(O)C(=O)O` (stereo not shown), -55.8%.
For `CSCCNC(=O)c1ccc(OC2CCN(CCc3ccccc3)CC2)cc1`, the “hERG current change (%, negative = inhibition) at 10uM” value is reported as -64.6%.
In the case of `COc1ccc(NC(=O)c2ccccc2Oc2ccccc2)c(OC)c1`, the “hERG current change (%, negative = inhibition) at 10uM” value amounted to 1.42%.
To `Cc1cccc(NC(=O)N2CCCC2)c1` belongs 12.4%; to `CCOC(=O)c1cc(NC(=O)CNCC(c2ccccc2)N(C)C)cc(C(=O)OCC)c1.O=C(O)C(=O)O` (stereo not shown), -57.7%.
To `Nc1c(C(=O)Nc2ccccc2F)sc2nc(-c3cccnc3)ccc12` belongs 20.9%; to `COc1ccccc1CCNC(=O)CSc1nc(-c2ccco2)cc(C(F)(F)F)n1`, 27.1%.
In the case of `COc1cc(NC(=O)c2c(-c3ccccc3Cl)noc2C)c2ncccc2c1`, the “hERG current change (%, negative = inhibition) at 10uM” value is 25.5%.
Consider `CCc1cc(CNC(=O)c2ccc(OC3CCN(CCc4ccccc4)CC3)cc2)on1`, for which the “hERG current change (%, negative = inhibition) at 10uM” value is reported as -75.5%.
With `CCn1cc(C(=O)N2CCN(c3ccccn3)CC2)c(=O)c2cc(S(=O)(=O)N(C)C3CCCCC3)ccc21`, the “hERG current change (%, negative = inhibition) at 10uM” value is -63.1%.
To `COc1ccc2c(c1)OC[C@H]1[C@H]2N2C(=O)CN(Cc3ccco3)C(=O)[C@@]2(C)[C@H]1c1ccccc1` belongs 10.7%; to `CC(=O)N1CCC2(CC1)CC(=O)c1cc(OCC(=O)N3CCN(C)CC3)ccc1O2`, 1.86%.
The same measure for `O=C(CN1Cc2ccccc2C1=O)Nc1ccc2c(c1)OCCO2`: 3.26%; for `Cc1cccc(NC(=O)CCCCCN2C(=O)[C@@H]3Cc4ccccc4CN3C2=O)c1`: -21.7%.
The same measure for `CCOC(=O)C1CCCN(c2nc3ccccc3nc2C(C#N)C(=O)OC(C)C)C1` (stereo not shown): 8.39%; for `Cn1c(COc2ccc(F)cc2)nc2ccccc21`: -0.759%; for `O=C(CN1CCN(c2cccc(C(F)(F)F)c2)CC1)N(C1CC1)C1CCS(=O)(=O)C1` (stereo not shown): -29.2%.
